Screens deposited in PubChem BioAssay by National Center for Advancing Translational Sciences (NCATS).
Rows were chosen to be rich in hits. Some 6.1% of all compounds tested hit in one or more screens of this group.
DRD3 antagonist: qHTS of D3 Dopamine Receptor Antagonist: qHTS; max response, negative = inhibition, %; D(3) dopamine receptor (Homo sapiens), P35462; actives 2.5% (n = 360,000); D3R cells, DiscoveRx beta-arrestin luminescence, antagonist mode; stronger effect = lower value; in the data active means max response below about -50%; inconclusive means no clear call, values can overlap the other calls
Target sequence (P35462 whole entry, looked up): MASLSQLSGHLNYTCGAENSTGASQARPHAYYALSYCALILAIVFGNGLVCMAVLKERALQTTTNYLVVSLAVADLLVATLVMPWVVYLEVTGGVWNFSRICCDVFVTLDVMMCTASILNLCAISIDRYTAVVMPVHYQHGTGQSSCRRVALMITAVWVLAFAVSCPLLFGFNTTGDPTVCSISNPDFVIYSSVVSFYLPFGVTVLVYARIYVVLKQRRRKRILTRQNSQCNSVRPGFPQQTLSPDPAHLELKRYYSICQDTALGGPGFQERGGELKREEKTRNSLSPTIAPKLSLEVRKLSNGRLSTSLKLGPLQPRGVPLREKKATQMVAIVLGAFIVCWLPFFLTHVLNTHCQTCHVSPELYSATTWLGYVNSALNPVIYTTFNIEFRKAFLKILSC
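Cells plated overnight at 1500 cells/well, then exposed to library compounds with dopamine controls for 90 minutes at 37 degrees C. DiscoveRx reagent added for 30–60 minutes at room temperature; luminescence read, quantitative HTS format.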
D1 potentiator: Potentiators of Human D1 Dopamine Receptor: qHTS. actives 0.036% (n = 360,000). HEK293 TREx D1 cells, calcium flux, dopamine EC20 potentiation. potentiation, % at 10 µM. D(1A) dopamine receptor (Homo sapiens), P21728; in the data active means potentiation above about 30%
D1 ag: Allosteric Agonists of the Human D1 Dopamine Receptor: qHTS | D(1A) dopamine receptor (Homo sapiens), P21728 | HEK293 T-REx D1 cells, calcium flux, agonist mode | activation, % at 2 µM | actives 1% (n = 360,000) | AID 504660, 2011; in the data active means activation above about 30%
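Tetracycline-induced HEK293 TREx D1 cells, force-coupled to calcium signalling, were dye-loaded with a no-wash calcium kit. Compound was pin-added after a 10 s baseline. Fluorescence was read kinetically at 1 cycle/s for 180 s, with calcium rises flagged as agonism.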
DRD3 agonist: qHTS of D3 Dopamine Receptor Agonist: qHTS; D(3) dopamine receptor (Homo sapiens), P35462; actives 0.58% (n = 410,000); max activation, %; D3R DiscoveRx beta-arrestin cells, luminescence, 90 min; in the data active means max activation above about 30%
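Agonist mode: compounds and dopamine controls were applied to plated cells for 90 min at 37 degrees C after an overnight attachment at 1500 cells/well. Luminescent read-out followed 30 - 60 minutes at room temperature with DiscoveRx detection reagent.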
D1 antagonist: Antagonist of Human D 1 Dopamine Receptor: qHTS. activity change, negative = inhibition, % at 10 µM. HEK293 TREx D1 cells, calcium flux, dopamine EC80; stronger effect = lower value. actives 3.2% (n = 360,000); in the data active means activity change below about -30%
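Kinetic fluorescence of a calcium dye serves as the read-out. D1-expressing Hek293 Trex cells, induced overnight at 30 C, are exposed to compound for 180 s before an EC80 dopamine addition, then read 180 s further.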
Of the large screens only hits and unclear results are named; the others gave an inactive call; ! = not active in a repeat.

O=C1C(I)=CC(=C(c2cc(I)c(O)c(I)c2)c2ccccc2C(=O)O)C=C1I	none (no result: DRD3 antagonist, D1 potentiator, D1 ag, D1 antagonist)
COC(=O)Cn1cc(/C=C2\C(=O)NC(=O)N(c3ccc(OC)cc3)C2=O)c2ccccc21	none
NCC(O)c1cc(O)c(O)cc1F (stereo not given)	D1 ag 37, DRD3 agonist 176, D1 antagonist -85
Cc1cccc(NC(=O)Cn2cc(C(=O)c3ccccc3)c3ccccc32)c1C	none (no result: DRD3 antagonist)
O=C(O)Cn1cc(/C=C2\C(=O)NC(=O)N(Cc3ccco3)C2=O)c2ccccc21	DRD3 antagonist -64
CC(C)Cc1nc2cccnc2n1C1CCNCC1	none (no result: DRD3 antagonist)
CC[C@H](C)[C@H]1O[C@]2(C=C[C@@H]1C)C[C@@H]1C[C@@H](C/C=C(\C)[C@@H](O[C@H]3C[C@H](OC)[C@@H](O[C@H]4C[C@H](OC)[C@@H](O)[C@H](C)O4)[C@H](C)O3)[C@@H](C)/C=C/C=C3\CO[C@@H]4[C@H](O)C(C)=C[C@@H](C(=O)O1)[C@]34O)O2	none (no result: DRD3 antagonist, D1 potentiator, D1 ag, D1 antagonist)
COC(=O)C1=C(c2ccc(F)cc2OCc2ccccc2)C[C@@H]2CC[C@H]1N2C	DRD3 antagonist -56
CCN1C(=O)NC(=O)/C(=C\c2cn(CC(=O)O)c3ccccc23)C1=O	none (no result: DRD3 antagonist, DRD3 agonist)
c1ccc(CN2CCNCC2)cc1	none (no result: DRD3 antagonist, D1 potentiator, D1 ag, D1 antagonist)
CCOC(=O)C1(c2ccccc2)CCCN(C)CC1 (stereo not given)	none (no result: DRD3 antagonist, D1 potentiator, D1 ag, D1 antagonist)
COC(=O)C1=C(c2cccc3c2S(=O)(=O)c2ccccc2-3)C[C@@H]2CC[C@H]1N2C(=O)N1CCOCC1	none
CC[C@@H](O)C(C[C@@H](C)N(C)C)(c1ccccc1)c1ccccc1	none (no result: DRD3 antagonist, D1 potentiator, D1 ag, D1 antagonist)
Cc1ccsc1C(=O)C1CCCN(Cc2ccccc2O)C1 (stereo not given)	DRD3 antagonist -53
O=c1[nH]c(=O)n(-c2ccccc2)c(O)c1/C=C/C=Nc1ccccc1	none
COC(=O)C1=C(c2ccc(OCc3ccccc3)cc2)C[C@@H]2CC[C@H]1N2C(=O)NC1CCN(Cc2ccccc2)CC1	DRD3 antagonist -94
O=C(Nc1ccc(F)c(Cl)c1)N(Cc1ccc2c(c1)OCO2)C1CCN(Cc2ccccc2)CC1	none (no result: DRD3 antagonist)
O=C1CC(N2CCC(n3c(=O)[nH]c4ccccc43)CC2)C(=O)N1Cc1ccccc1 (stereo not given)	none
Cc1cc(NC(=O)c2cccn(Cc3cccc([N+](=O)[O-])c3)c2=O)no1	none (no result: DRD3 antagonist, D1 antagonist)
Cc1cc(OCC(=O)N2CCN(CCc3ccccn3)CC2)cc(C)c1Cl	none (no result: DRD3 antagonist)
CCCCCc1nc2c(c(=O)c3ccccc3n2C)c(=O)n1C1CCCCCC1	D1 ag 191, D1 antagonist -55
Cc1ccc(CN2C(=O)NC(=O)C3(Cc4c(nc5ccccn5c4=O)N4CCCCCC43)C2=O)cc1 (stereo not given)	DRD3 agonist 54
O=C(c1cc(F)ccc1F)C1CCCN(Cc2ccc3nonc3c2)C1 (stereo not given)	D1 antagonist -31
O=C(Cc1cccc(C(F)(F)F)c1)N1CCN(CC(=O)N2CCCC2)CC1	none
O=C1NC(=O)N(Cc2ccccc2)C(=O)/C1=C\c1ccco1	D1 antagonist -32
O=C(CN1CC=C(c2ccccc2)CC1)Nc1c(Cl)cccc1Cl	DRD3 antagonist -71
CCN(CC)c1ccc(/C=C2\C(=O)NC(=O)N(Cc3ccco3)C2=O)cc1	D1 antagonist -46
CCC(=O)N1CC(=O)Nc2ccc(C)cc2C1c1ccc(F)cc1 (stereo not given)	none (no result: DRD3 antagonist)
Oc1ccc2c3c1O[C@H]1[C@@H](O)C=C[C@H]4[C@H](C2)NCC[C@@]341	none (no result: DRD3 antagonist, D1 potentiator, D1 ag, D1 antagonist)
C=C1C(=O)O[C@@H]2C[C@@H](C)[C@H]3C=CC(=O)[C@]3(O)C[C@@H]12	DRD3 antagonist inconclusive
O=C(c1cc(C(=O)NCc2ccccc2)c(=O)n(Cc2ccccc2)c1)c1cc(Br)ccc1O	none
C=CCN=C=S	none (no result: DRD3 antagonist, D1 potentiator, D1 ag, D1 antagonist)
NCC(O)c1cccc(O)c1 (stereo not given)	none (no result: DRD3 antagonist, D1 potentiator, D1 ag, D1 antagonist)
O=C(Cc1ccc([N+](=O)[O-])cc1)N1CCN(Cc2ccc3c(c2)OCO3)CC1	D1 antagonist -36
OC(c1ccccc1)(c1ccccc1)C1CN2CCC1CC2 (stereo not given)	DRD3 antagonist -70
Cc1ccc2c(c1)[C@]13CCCC[C@@H]1[C@H](C2)N(C)CC3	none (no result: DRD3 antagonist, D1 potentiator, D1 ag, D1 antagonist)
CCC(OC(C)=O)C(CC(C)NC)(c1ccccc1)c1ccccc1 (stereo not given)	none (no result: DRD3 antagonist, D1 potentiator, D1 ag, D1 antagonist)
CCOc1ccccc1CN1C2CCC1CC(c1ccc(C)cc1)C2 (stereo not given)	DRD3 antagonist -70, D1 antagonist -41
O=C(CN1CC=C(c2ccccc2)CC1)Nc1cc(Cl)ccc1Cl	none
CN1C[C@H](CO)C=C2c3cccc4[nH]cc(c34)C[C@H]21	DRD3 antagonist -78, D1 antagonist -76
CN(C(=O)c1ccco1)C1(c2ccccc2Cl)CCCCC1=O (stereo not given)	DRD3 antagonist -53
O=C(c1ccc(Cl)cc1)C1CCCN(Cc2ccc3c(c2)OCCO3)C1 (stereo not given)	none
COc1cccc(CNCCc2ccc(F)cc2)c1	none
CC(Cc1ccccc1Sc1ccccc1O)N(C)C (stereo not given)	D1 ag 40, D1 antagonist -38
COC(=O)C1=C(c2cccc3c2S(=O)(=O)c2ccccc2-3)C[C@@H]2CC[C@H]1N2C(=O)N1CCc2cc(OC)c(OC)cc2C1	D1 antagonist -48
Fc1ccc2c(c1)nnn2C1CCN(Cc2nnnn2C2CCCCC2)CC1	DRD3 antagonist -58
CN1CCc2cccc(Cl)c2CC1	DRD3 antagonist -78, D1 antagonist -64
Cc1ccc(NC(=O)CN2C(=O)CN=C(c3ccccc3)c3ccccc32)c(C)c1	none (no result: DRD3 antagonist)
C=C1C(=O)OC2CC3(C)OC3CCC(C)=CC(OC(C)=O)C12 (stereo not given)	DRD3 antagonist -52 (no result: D1 potentiator, D1 ag, D1 antagonist)
C[C@@H](N)[C@@H](O)c1ccccc1	none (no result: DRD3 antagonist, D1 potentiator, D1 ag, D1 antagonist)
Fc1ccccc1CCNCc1cccc(Cl)c1Cl	DRD3 antagonist -58 (no result: D1 potentiator, D1 ag, D1 antagonist)
CCOc1cc2c(cc1OCC)-n1cccc1C(c1ccc(OC)c(O)c1)NC2 (stereo not given)	D1 ag 96
Cc1ccc(O)c(CN2CCN(c3ccccc3)CC2)c1	DRD3 antagonist -80
O=C(CCn1nc(-c2ccc(Cl)cc2)ccc1=O)N1CCC2(CC1)OCCO2	none
COC(=O)C1=C(c2ccc(F)cc2F)C[C@@H]2CC[C@H]1N2C(=O)N1CCC(O)(c2ccc(Cl)cc2)CC1	D1 antagonist -46
COc1cccc(CNCCc2c[nH]c3ccccc23)c1	DRD3 antagonist -54
COc1ccc(N2C(=O)/C(=C/c3ccc(N(C)C)o3)C(=O)NC2=S)cc1	DRD3 antagonist inconclusive, D1 ag 35
